These results are taken from PubChem BioAssay (Tox21).

Molecules are shown by their SMILES. “And” between values parts separate entries of the source, which are not always exact repeats. Identical values can stand only once. Records with an inconclusive call do not appear. A structure can be active in one record and inactive in another. The source made the active and inactive calls. Unless noted, calls come from the whole dose curve; as a rule, active = well fitted curve in the direction sought with a large enough effect in the repeat runs; inconclusive = weak or mixed curves; inactive = no such curve, though single readings can be large; an effect the other way counts as inactive or inconclusive.

The target of assay [1] is Retinoic acid receptor RXR-alpha (Homo sapiens) (UniProt P19793). Put plainly: qHTS assay to identify small molecule agonists of the RXR signaling pathway (AID 1159527; calls by dose curve; note: nearly all actives have a fitted effect of over 35% in size). In a few lines: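 GeneBLAzer RXR-alpha-UAS-bla HEK 293T cells in medium with 2% charcoal-stripped FBS, pre-incubated 5 hr at 37 C, then exposed to compounds 16 hr. Beta-lactamase reporter read by FRET substrate, 2 hr room temperature, 460/530 nm emission.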
Background: In qHTS, concentration-response curves come from the screen itself.

Assay [2] can be described thus: qHTS assay to identify small molecule agonists of the RXR signaling pathway - cell viability counter screen (AID 1159529). Note: nearly all actives have a fitted effect of over 50% in size. In a few lines: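 RXR-alpha-UAS-bla HEK 293T cells in medium with 2% charcoal-stripped FBS were preincubated 5 hr, then exposed to compounds for 16 hr at 37 C. Viability was read as CellTiter-Glo luminescence after 30 min at room temperature.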

A short description of assay [3]: qHTS assay to identify small molecule antagonists of the retinoid acid receptor (RAR) signaling pathway - cell viability counter screen (AID 1159551). Note: nearly all actives have a fitted effect of over 35% in size. The method in brief: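 Seed C3RL4 cells; next day add compound, then retinol to 1 uM final; incubate 6 h at 37 C; add CellTiter-Glo; read luminescence after 30 min at RT.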
Assay [4] is described as follows: qHTS assay to identify small molecule antagonists of the retinoic acid receptor (RAR) signaling pathway (AID 1159552; note: nearly all actives have a fitted effect of over 50% in size). In a few lines: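 RARE-luc C3RL4 cells; cpds + 1 uM (final) retinol, 6 hr, 37 C/5% CO2; luciferase reagent, 30 min RT, luminescence readout. Inhibitors of retinol-driven signal scored.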
The nature of assay [5]: qHTS assay to identify small molecule agonists of the retinoic acid receptor (RAR) signaling pathway (AID 1159553). The note with it: C3RL4 RARE luciferase reporter, agonist, 6 h. In a few lines: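 Activation of retinol signaling was monitored via a RARE luciferase reporter in C3RL4 cells. After 6 hr compound treatment at 37 C, detection reagent was added for 30 min at room temperature before luminescence reading.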

A short description of assay [6]: qHTS assay to identify small molecule antagonists of the estrogen related receptor (ERR) signaling pathway from Tox21 library - cell viability counter screen (AID 1224834). Note: nearly all actives have a fitted effect of over 30% in size. In a few lines: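 CellTiter-Fluor fluorescence measured; ERR cells; 17.5 h compound incubation at 37 C; 30 min reagent step.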
Assay [7] addresses Luciferin 4-monooxygenase (Photinus pyralis) (UniProt P08659). Put plainly: qHTS assay to identify small molecule inhibitors of firefly luciferase (AID 1224835). Note: nearly all actives have a fitted effect of over 25% in size. Note: potency is the fitted concentration of half-maximal effect. The method in brief:
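Biochemical qHTS: compounds run as interplate titrations against purified firefly enzyme, with D-luciferin and ATP each at its KM concentration. Light output recorded by CCD imaging.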

Assay [8] can be described thus: qHTS assay to identify small molecule agonists of the constitutive androstane receptor (CAR) signaling pathway - cell viability counter screen (AID 1224836). Note: nearly all actives have a fitted effect of over 45% in size. In a few lines:
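HepG2 cells stably carrying hCAR and a CYP2B6-2.2kb reporter were plated 4 h, then given compounds at 15 concentrations plus PK11195 (final 0.75 uM). After 23 h at 37 C, viability was read by CellTiter-Fluor fluorescence.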

Assay [9] is described as follows: qHTS assay to identify small molecule antagonists of the estrogen related receptor (ERR) signaling pathway - cell viability counter screen (AID 1224818). The method in brief: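 In the same ERR cell assay, compound-treated wells (17.5 h, 37 C) were multiplexed with a fluorogenic viability reagent, CellTiter-Fluor, read after 30 min to flag cytotoxic substances.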

Assay [10] can be described thus: qHTS assay to identify small molecule antagonists of the estrogen related receptor signaling pathway with the pleiotropic PPARgamma coactivator (PGC) cell viability counter screen (AID 1224822). The method in brief: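 Compounds in DMSO, with positive and negative controls, were applied to PGC/ERR cells (2,000/well) and left 17.5 h at 37 C before CellTiter-Fluor detection.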

Where [11] appears, read: activation: at 73.3 µM (top of the series) unless noted.
% is set by controls: 0 for no effect and ±100 for the full control effect.

Chain of Retinoic acid receptor RXR-alpha (Homo sapiens) (P19793 whole entry, looked up): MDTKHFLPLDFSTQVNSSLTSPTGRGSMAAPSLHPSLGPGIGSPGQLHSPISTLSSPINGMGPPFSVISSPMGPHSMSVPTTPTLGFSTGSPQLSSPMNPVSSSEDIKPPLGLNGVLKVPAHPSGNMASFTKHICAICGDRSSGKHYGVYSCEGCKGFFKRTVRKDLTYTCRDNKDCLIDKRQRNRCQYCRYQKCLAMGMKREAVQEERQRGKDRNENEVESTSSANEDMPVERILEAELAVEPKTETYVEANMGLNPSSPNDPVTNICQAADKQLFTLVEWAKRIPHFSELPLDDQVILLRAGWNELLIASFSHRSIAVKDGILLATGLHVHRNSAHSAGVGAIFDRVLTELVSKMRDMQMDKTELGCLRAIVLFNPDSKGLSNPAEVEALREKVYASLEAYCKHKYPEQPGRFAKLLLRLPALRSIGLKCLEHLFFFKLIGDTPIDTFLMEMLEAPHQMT
Chain of Luciferin 4-monooxygenase (Photinus pyralis) (P08659 whole entry, looked up): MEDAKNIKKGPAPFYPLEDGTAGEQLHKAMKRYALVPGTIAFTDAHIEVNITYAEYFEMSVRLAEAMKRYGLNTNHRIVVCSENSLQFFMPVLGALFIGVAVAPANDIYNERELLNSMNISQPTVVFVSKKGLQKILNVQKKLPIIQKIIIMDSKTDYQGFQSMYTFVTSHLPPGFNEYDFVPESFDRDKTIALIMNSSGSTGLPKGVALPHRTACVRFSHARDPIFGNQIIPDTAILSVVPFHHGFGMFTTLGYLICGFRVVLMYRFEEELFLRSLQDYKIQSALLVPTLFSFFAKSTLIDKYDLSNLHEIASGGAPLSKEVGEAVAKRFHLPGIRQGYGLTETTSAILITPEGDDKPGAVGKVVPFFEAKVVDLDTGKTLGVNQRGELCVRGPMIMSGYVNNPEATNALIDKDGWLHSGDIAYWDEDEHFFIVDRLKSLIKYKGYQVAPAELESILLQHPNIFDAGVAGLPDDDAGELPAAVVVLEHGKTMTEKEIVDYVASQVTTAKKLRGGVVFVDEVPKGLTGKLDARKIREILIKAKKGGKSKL

Turning to `Clc1cccc(Cl)c1Cl`, the Potency result in assay [1], in [2], in assay [4], in assay [5] (setting [11]), in [6] and in assay [7] was “inactive” each time. In addition, the Potency result in [8] is “inactive”. Also, the outcome in assay [3] was inactive.
With `Cc1ccc(N)cc1Cl`, the Potency entry in assay [1], in assay [2], in assay [4], in assay [5] (setting [11]) and in [8] was “inactive” each time. For the same compound, the compound was classed as inactive in assay [3]. For the same compound, in assay [7], the Potency entry is “inactive and 56.4 µM (active)”.
Regarding `c1ccc(-c2ccccc2)cc1`, the Potency entry in [1], in [2], in assay [4], in assay [5] (setting [11]), in assay [7] and in assay [8] was “inactive” throughout. Moreover, the compound was called inactive in assay [3].
On to `CC(Br)C(=O)O` (stereo not given), for which the Potency result in assay [1], in assay [2], in [4], in assay [5] (setting [11]), in assay [6] and in assay [7] was “inactive” in each case. Moreover, the Potency entry in assay [8] was “inactive”. Besides, the outcome in assay [3] was inactive.
Regarding `[O-][Cl+2]([O-])O`, the Potency entry in assay [1], in assay [2], in assay [4], in assay [5] (setting [11]) and in [7] was “inactive” throughout. In assay [3], the result was inactive.
Turning to `CCCCOC(=O)c1ccccc1C(=O)OCCCC`, the Potency result in assay [1], in assay [2], in assay [4], in [5] (setting [11]), in assay [6] and in [7] was “inactive” each time. In assay [3], the compound was called inactive.
In the case of `O=[N+]([O-])c1ccccc1`, the Potency result in assay [1], in [2], in assay [4], in assay [5] (setting [11]), in [6] and in assay [7] was “inactive” each time. Moreover, the call in [3] was inactive.
Turning to `C#CCN(C)[C@H](C)Cc1ccccc1`, the Potency entry in [1], in assay [2], in assay [4], in assay [5] (setting [11]), in assay [6] and in assay [7] was “inactive” throughout. Also, the Potency result in assay [8] is “inactive”. Besides, the result in assay [3] was inactive.
Turning to `Cc1ccccc1O`, the Potency entry in assay [1], in assay [2], in assay [4], in assay [5] (setting [11]), in assay [6] and in [7] was “inactive” throughout. Further, the compound was classed as inactive in assay [3].
Consider `Cc1[nH]c(=O)n(C(C)(C)C)c(=O)c1Cl`, for which the Potency entry in [1], in [2], in assay [4], in assay [5] (setting [11]), in assay [6] and in assay [7] was “inactive” in each case. Besides, the result in assay [3] was inactive.
As for `CC(C)(C)OOC(=O)c1ccccc1`, the Potency result in [1], in [2], in [4], in assay [5] (setting [11]), in assay [6] and in [7] was “inactive” throughout. Further, the Potency result in assay [8] was “inactive”. Besides, the result in [3] was inactive.
Consider `C#CC(C)(C)NC(=O)c1cc(Cl)cc(Cl)c1`, for which the Potency result in assay [1], in assay [2], in assay [4], in assay [5] (setting [11]) and in [7] was “inactive” throughout. Further, the outcome in assay [3] was inactive.
`CCCCCCCCCl`: the Potency result in assay [1], in assay [2], in [4], in assay [5] (setting [11]), in assay [6] and in assay [7] was “inactive” each time. For the same compound, in assay [3], the compound was called inactive.
As for `CCc1cccc(C)c1N(C(=O)CCl)C(C)COC` (stereo not given), the Potency result in assay [1], in assay [2], in assay [4], in assay [5] (setting [11]), in assay [6] and in assay [7] was “inactive” throughout. The Potency entry in assay [8] is “inactive”. For the same compound, the result in assay [3] was inactive.
`CC1C=[C-]C=C1.[C-]#[O+].[C-]#[O+].[C-]#[O+].[Mn]`: the Potency result in assay [1], in [2], in assay [4], in [5] (setting [11]), in assay [6] and in assay [7] was “inactive” in each case. In addition, the Potency result in assay [8] was “inactive”. Moreover, the compound was classed as inactive in [3].
For `Nc1ccc(Cc2ccc(N)cc2)cc1`, the Potency entry in [1], in [2], in assay [4], in [5] (setting [11]), in assay [7] and in [8] was “inactive” each time. Further, the outcome in assay [3] was inactive.
For the compound `Nc1ccccc1C(=O)O`, the Potency entry in assay [1], in assay [2], in assay [4], in assay [5] (setting [11]), in [6] and in assay [7] was “inactive” in each case. The Potency result in [8] was “inactive”. Moreover, the compound was called inactive in assay [3].
For the compound `NCC(O)c1ccc(O)cc1` (stereo not given), the Potency result in [1], in assay [2], in assay [4], in assay [5] (setting [11]) and in assay [7] was “inactive” throughout. Further, the compound was called inactive in assay [3], in assay [9] and in assay [10].
Turning to `CC(C)(C)C(O)(CCc1ccc(Cl)cc1)Cn1cncn1` (stereo not given), the Potency result in assay [1], in [2], in [4], in [7] and in assay [8] was “inactive” throughout. Also, in assay [3], the compound was called inactive. Also, the values for the activation in assay [5] (setting [11]) and in [5] (at 73.3 µM (top of the series)) were -3.95% [at 94.8 µM] (active) and -2.94% (inactive), respectively.
With `Clc1ccc(Cl)cc1`, the Potency entry in assay [1], in [2], in assay [4], in assay [5] (setting [11]), in [6] and in assay [7] was “inactive” in each case. For the same compound, in assay [3], the outcome was inactive.
For `CN(C)N=O`, the Potency entry in assay [1], in [2], in [4], in [5] (setting [11]), in [7] and in assay [8] was “inactive” throughout. Further, the compound was called inactive in assay [3].
As for `CC(C)C1(C)N=C(c2nc3ccccc3cc2C(=O)O)NC1=O` (stereo not given), the Potency entry in assay [1], in assay [2], in assay [4], in assay [5] (setting [11]) and in assay [7] was “inactive” throughout. The result in assay [3] was inactive.
